Measured values reported in ChEMBL document CHEMBL2218924, “A broad activity screen in support of a chemogenomic map for kinase signalling research and drug discovery” (Biochem J, 2013).

Legend:
[1] = target: T1, Serine/threonine-protein kinase 17A (Homo sapiens) (UniProt Q9UEE5); details: at 10 µM
T1 sequence (whole entry): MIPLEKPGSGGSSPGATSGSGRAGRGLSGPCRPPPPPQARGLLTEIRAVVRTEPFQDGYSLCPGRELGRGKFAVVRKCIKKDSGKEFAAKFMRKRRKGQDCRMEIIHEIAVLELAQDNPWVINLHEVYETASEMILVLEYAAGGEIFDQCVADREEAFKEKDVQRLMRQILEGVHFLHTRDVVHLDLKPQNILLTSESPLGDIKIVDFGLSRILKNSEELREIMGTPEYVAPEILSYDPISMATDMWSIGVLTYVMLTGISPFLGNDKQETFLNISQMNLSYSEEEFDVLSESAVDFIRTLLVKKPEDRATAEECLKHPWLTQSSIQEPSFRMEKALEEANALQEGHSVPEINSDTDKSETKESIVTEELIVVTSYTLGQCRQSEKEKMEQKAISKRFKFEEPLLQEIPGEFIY

[2] = target: T2, Dual specificity tyrosine-phosphorylation-regulated kinase 2 (Homo sapiens) (UniProt Q92630); details: at 1 µM
T2 sequence (whole entry): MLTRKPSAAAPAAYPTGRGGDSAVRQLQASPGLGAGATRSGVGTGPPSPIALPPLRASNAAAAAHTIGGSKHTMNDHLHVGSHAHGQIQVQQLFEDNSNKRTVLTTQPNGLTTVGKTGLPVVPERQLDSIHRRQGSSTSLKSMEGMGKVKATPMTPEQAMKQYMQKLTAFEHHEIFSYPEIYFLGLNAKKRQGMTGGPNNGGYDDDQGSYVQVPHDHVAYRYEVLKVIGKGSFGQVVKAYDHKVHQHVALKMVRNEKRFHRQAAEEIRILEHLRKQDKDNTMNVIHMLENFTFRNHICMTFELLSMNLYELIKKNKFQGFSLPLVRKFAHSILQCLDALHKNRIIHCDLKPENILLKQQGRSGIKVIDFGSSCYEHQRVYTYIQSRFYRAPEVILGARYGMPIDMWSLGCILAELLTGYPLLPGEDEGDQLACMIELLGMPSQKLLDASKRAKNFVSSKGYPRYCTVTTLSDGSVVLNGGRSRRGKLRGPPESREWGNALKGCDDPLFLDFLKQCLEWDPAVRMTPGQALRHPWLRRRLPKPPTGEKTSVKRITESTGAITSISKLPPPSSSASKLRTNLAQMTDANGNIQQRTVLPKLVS

[3] = target: T2, Dual specificity tyrosine-phosphorylation-regulated kinase 2 (Homo sapiens); details: at 10 µM
[4] = target: Epidermal growth factor receptor (Homo sapiens) (UniProt P00533); details: at 1 µM
[5] = target: Epidermal growth factor receptor (Homo sapiens) (UniProt P00533); details: at 10 µM
[6] = target: T3, Ephrin type-A receptor 1 (Homo sapiens) (UniProt P21709); details: at 1 µM
T3 sequence (whole entry): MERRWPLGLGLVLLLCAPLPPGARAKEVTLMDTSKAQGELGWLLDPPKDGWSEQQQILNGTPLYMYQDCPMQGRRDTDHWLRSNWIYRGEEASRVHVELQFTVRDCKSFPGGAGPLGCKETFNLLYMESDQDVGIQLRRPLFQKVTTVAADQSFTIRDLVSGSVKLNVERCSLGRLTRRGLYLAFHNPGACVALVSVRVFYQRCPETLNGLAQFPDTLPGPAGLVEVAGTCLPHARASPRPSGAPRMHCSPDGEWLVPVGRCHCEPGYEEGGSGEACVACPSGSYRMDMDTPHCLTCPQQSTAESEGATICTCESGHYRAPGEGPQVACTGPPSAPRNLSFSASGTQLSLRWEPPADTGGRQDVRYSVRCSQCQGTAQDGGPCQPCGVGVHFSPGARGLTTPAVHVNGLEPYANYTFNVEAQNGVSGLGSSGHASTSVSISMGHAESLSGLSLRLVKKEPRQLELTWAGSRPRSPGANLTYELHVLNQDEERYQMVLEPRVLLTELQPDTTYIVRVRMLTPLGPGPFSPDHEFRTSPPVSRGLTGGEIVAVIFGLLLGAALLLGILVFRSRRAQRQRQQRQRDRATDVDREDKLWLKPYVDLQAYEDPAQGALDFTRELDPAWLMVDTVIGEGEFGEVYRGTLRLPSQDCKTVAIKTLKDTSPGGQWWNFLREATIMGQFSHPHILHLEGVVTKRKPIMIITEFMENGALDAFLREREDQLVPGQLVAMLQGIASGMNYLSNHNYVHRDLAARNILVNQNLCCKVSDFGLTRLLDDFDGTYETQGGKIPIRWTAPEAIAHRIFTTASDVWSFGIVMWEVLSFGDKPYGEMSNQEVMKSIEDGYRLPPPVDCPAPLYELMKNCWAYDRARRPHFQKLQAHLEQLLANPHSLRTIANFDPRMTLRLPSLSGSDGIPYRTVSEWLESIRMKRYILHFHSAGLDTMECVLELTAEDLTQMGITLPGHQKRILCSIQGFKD

[7] = target: T3, Ephrin type-A receptor 1 (Homo sapiens); details: at 10 µM
[8] = target: Ephrin type-A receptor 2 (Homo sapiens) (UniProt P29317); details: at 1 µM
[9] = target: Ephrin type-A receptor 2 (Homo sapiens) (UniProt P29317); details: at 10 µM
[10] = target: T4, Ephrin type-A receptor 3 (Homo sapiens) (UniProt P29320); details: at 1 µM
T4 sequence (whole entry): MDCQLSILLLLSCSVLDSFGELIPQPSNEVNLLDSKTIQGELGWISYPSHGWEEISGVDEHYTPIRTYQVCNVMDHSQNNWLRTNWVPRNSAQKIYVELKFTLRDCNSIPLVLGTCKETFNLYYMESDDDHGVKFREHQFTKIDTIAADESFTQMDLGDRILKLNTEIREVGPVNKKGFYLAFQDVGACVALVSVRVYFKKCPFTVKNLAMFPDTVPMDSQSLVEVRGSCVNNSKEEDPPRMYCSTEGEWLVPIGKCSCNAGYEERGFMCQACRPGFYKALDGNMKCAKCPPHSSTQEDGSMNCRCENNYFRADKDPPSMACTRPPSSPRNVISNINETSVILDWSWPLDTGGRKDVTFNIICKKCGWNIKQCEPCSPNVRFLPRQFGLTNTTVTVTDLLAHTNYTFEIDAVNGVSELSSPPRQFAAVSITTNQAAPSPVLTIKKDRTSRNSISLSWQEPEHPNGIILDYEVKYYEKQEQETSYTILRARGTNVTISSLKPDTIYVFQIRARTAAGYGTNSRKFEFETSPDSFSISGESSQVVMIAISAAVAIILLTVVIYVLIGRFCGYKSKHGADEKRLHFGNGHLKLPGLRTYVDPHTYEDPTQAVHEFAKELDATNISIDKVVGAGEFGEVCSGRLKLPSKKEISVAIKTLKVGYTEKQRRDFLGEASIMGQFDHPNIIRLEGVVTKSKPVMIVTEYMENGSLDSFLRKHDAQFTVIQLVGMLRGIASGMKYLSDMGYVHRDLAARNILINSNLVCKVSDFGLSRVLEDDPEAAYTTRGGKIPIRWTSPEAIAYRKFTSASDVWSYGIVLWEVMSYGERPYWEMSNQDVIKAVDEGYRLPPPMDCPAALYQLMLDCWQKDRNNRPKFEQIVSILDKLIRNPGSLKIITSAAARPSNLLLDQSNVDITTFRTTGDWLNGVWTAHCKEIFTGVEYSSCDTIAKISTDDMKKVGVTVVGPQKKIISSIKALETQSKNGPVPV

[11] = target: T4, Ephrin type-A receptor 3 (Homo sapiens); details: at 10 µM
[12] = target: Ephrin type-A receptor 4 (Homo sapiens) (UniProt P54764); details: at 1 µM
[13] = target: Ephrin type-A receptor 4 (Homo sapiens) (UniProt P54764); details: at 10 µM
[14] = target: Ephrin type-A receptor 5 (Homo sapiens) (UniProt P54756); details: at 1 µM
[15] = target: Ephrin type-A receptor 5 (Homo sapiens) (UniProt P54756); details: at 10 µM
[16] = target: Ephrin type-A receptor 7 (Homo sapiens) (UniProt Q15375); details: at 10 µM
[17] = target: T5, Ephrin type-A receptor 8 (Homo sapiens) (UniProt P29322); details: at 1 µM
T5 sequence (whole entry): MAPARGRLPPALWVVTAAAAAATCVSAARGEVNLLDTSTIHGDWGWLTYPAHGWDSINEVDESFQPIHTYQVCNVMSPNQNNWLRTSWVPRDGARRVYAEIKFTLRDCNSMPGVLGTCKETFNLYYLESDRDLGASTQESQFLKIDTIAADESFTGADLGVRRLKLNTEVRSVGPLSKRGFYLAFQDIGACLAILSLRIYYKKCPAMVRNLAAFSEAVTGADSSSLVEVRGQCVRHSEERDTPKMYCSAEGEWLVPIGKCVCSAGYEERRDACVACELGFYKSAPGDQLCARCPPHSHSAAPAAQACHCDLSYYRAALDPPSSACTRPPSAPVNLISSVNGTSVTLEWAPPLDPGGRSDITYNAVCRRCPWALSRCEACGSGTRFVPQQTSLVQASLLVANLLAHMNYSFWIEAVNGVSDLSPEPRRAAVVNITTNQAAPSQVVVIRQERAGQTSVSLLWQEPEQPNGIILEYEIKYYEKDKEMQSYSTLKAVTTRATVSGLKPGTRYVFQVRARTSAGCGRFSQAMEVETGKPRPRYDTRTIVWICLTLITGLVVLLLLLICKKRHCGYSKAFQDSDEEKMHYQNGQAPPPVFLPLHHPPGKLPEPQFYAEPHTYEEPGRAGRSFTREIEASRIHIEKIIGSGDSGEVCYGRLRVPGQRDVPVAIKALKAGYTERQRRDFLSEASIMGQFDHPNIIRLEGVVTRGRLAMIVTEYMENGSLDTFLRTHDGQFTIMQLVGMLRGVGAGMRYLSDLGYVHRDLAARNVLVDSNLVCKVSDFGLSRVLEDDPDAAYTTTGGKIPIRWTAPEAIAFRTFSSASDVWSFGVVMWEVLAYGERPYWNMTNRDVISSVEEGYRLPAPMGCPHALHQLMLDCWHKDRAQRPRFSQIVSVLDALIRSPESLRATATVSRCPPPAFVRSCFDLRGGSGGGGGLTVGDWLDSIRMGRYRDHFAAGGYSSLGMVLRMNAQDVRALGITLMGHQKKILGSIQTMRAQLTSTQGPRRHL

[18] = target: T6, Ephrin type-B receptor 1 (Homo sapiens) (UniProt P54762); details: at 1 µM
T6 sequence (whole entry): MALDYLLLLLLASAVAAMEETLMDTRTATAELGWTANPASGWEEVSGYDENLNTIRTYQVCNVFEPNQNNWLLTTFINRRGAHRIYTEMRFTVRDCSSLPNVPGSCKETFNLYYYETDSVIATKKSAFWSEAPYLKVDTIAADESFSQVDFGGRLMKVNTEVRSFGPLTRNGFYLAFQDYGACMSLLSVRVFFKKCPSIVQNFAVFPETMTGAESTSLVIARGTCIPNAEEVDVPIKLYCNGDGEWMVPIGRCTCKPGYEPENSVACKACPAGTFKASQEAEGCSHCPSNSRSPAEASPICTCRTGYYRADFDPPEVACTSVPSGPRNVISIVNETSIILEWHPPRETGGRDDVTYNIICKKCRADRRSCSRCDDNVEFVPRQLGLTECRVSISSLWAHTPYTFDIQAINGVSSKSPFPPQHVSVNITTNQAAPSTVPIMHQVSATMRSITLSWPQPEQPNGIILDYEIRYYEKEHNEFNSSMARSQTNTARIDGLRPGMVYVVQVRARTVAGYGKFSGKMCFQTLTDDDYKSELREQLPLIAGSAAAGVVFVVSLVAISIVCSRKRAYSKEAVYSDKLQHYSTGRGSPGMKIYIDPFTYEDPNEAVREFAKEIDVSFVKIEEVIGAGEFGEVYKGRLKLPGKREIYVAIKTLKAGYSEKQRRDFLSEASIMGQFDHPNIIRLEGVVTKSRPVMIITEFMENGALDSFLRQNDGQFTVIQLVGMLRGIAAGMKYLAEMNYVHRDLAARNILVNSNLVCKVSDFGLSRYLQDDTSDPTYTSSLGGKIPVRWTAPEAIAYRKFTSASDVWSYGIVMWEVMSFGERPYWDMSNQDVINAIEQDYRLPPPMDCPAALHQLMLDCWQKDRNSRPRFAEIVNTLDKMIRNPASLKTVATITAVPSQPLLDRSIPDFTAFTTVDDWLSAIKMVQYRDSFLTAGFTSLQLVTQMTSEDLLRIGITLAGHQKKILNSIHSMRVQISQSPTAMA

[19] = target: Ephrin type-A receptor 7 (Homo sapiens) (UniProt Q15375); details: at 1 µM
[20] = target: T5, Ephrin type-A receptor 8 (Homo sapiens); details: at 10 µM

Chain of Ephrin type-A receptor 4 (Homo sapiens) (P54764 whole entry): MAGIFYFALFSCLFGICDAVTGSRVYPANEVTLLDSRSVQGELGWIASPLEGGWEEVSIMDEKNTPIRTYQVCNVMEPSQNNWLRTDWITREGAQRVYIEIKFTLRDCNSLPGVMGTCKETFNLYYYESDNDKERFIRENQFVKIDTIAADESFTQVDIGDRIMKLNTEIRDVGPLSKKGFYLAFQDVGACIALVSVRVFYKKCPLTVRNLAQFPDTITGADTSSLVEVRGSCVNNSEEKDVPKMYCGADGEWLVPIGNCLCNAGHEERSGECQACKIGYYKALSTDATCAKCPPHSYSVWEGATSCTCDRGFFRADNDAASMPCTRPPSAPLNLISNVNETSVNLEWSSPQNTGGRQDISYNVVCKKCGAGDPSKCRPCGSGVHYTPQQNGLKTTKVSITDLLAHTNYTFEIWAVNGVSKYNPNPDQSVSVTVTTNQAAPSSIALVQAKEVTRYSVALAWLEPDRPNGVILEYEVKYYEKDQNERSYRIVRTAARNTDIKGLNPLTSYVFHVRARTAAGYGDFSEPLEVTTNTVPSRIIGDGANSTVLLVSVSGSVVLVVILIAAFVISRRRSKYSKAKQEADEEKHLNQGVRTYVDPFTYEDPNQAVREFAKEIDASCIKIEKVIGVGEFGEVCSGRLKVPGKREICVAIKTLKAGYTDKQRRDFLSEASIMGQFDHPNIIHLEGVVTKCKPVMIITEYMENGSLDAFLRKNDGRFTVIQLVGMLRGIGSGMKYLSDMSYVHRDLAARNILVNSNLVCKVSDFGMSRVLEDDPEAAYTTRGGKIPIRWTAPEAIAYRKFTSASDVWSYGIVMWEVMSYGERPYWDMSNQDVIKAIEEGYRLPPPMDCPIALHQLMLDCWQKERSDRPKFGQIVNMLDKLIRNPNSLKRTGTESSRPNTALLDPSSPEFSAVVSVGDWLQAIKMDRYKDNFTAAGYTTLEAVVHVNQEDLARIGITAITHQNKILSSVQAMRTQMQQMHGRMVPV
Chain of Ephrin type-A receptor 2 (Homo sapiens) (P29317 whole entry): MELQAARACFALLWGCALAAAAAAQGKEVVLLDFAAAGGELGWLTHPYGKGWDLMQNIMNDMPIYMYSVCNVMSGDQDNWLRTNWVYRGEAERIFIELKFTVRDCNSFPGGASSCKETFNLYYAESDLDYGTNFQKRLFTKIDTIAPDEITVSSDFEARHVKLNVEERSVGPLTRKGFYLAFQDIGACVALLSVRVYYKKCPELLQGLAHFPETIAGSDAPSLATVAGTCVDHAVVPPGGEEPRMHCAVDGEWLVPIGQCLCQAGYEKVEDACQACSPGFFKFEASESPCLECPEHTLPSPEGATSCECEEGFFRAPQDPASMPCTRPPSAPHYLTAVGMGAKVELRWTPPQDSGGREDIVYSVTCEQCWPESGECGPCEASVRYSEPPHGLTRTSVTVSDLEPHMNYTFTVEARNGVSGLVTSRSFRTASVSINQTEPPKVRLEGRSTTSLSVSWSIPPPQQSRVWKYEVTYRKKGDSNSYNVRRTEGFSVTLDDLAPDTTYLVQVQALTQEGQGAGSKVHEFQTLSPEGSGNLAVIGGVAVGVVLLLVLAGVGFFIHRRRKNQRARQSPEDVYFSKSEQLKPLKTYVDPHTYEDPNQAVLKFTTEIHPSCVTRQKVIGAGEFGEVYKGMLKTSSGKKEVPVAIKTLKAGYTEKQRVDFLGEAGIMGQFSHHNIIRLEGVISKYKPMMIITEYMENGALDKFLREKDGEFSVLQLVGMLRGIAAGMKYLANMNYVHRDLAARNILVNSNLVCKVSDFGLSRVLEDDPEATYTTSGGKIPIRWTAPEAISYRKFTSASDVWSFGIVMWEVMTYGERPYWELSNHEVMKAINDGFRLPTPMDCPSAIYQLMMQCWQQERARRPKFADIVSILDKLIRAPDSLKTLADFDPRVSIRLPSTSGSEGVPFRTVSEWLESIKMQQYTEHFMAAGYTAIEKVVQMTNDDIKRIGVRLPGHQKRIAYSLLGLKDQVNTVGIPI
Chain of Ephrin type-A receptor 5 (Homo sapiens) (P54756 whole entry): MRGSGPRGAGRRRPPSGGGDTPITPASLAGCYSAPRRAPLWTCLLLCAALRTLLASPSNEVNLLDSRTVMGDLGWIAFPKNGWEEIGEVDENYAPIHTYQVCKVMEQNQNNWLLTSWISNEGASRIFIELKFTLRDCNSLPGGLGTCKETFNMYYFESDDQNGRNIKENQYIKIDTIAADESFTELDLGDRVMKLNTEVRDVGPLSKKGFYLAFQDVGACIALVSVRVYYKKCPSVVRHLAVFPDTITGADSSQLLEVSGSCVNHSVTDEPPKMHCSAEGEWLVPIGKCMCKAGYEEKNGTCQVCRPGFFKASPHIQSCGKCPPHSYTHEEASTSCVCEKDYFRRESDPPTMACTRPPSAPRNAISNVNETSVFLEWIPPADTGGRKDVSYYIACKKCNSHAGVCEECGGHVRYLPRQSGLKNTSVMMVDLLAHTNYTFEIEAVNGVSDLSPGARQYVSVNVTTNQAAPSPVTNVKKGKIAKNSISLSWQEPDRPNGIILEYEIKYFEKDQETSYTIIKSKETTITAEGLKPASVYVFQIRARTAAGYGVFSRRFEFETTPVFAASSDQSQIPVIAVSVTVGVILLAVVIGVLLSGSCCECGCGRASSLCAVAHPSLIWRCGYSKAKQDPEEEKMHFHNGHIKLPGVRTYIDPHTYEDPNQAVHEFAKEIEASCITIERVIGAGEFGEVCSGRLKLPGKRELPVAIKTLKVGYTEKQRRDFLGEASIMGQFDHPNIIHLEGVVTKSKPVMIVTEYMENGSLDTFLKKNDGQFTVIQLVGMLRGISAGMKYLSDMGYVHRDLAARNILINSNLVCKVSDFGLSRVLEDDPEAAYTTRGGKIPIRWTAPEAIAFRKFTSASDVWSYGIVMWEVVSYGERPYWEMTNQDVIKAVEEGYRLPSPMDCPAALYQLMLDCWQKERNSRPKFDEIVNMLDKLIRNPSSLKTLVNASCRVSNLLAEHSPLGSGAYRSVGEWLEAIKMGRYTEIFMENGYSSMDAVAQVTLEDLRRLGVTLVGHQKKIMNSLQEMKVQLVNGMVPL
Chain of Ephrin type-A receptor 7 (Homo sapiens) (Q15375 28-998 limits assumed): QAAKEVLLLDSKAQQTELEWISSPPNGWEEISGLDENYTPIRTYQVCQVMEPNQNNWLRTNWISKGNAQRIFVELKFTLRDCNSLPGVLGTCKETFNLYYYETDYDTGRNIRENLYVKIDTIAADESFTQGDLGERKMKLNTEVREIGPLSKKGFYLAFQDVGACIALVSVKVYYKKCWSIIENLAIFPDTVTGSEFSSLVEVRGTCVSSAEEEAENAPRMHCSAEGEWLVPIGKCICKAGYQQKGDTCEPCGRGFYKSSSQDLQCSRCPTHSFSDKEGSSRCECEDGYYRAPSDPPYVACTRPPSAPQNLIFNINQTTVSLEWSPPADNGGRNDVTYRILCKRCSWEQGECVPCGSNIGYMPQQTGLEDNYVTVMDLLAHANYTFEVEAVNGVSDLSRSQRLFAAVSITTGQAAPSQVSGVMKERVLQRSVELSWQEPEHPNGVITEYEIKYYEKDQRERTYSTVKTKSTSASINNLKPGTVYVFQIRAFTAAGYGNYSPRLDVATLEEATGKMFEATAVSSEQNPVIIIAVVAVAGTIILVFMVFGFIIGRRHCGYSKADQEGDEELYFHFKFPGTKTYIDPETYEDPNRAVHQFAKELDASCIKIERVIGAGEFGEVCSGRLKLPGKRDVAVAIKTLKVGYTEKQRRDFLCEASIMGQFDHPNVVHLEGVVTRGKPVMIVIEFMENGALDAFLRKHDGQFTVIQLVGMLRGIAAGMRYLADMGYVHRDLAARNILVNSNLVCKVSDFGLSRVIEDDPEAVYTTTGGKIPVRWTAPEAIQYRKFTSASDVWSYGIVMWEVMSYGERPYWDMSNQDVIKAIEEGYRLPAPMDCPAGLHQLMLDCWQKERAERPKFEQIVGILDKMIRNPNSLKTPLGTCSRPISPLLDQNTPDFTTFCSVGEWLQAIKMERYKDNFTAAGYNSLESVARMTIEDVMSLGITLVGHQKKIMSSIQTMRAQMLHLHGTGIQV

SMILES	residual activity [1]	residual activity [2]	residual activity [3]	residual activity [4]	residual activity [5]	residual activity [6]	residual activity [7]	residual activity [8]	residual activity [9]	residual activity [10]	residual activity [11]	residual activity [12]	residual activity [13]	residual activity [14]	residual activity [15]	residual activity [16]	residual activity [17]	residual activity [18]	residual activity [19]	residual activity [20]
O=[N+]([O-])c1ccc(-c2nc(-c3ccc(F)cc3)c(-c3ccncc3)[nH]2)cc1	104%	100%	91%	87%	95%	83%	92%	89%	97%	99%	90%	105%	107%	100%	94%	101%	93%	103%		
O=Nc1c(-c2c(O)[nH]c3ccccc23)[nH]c2ccccc12	4%	79%	20%			55%	61%	61%	16%	58%	9%	96%	83%	59%	9%	15%	84%	59%	70%	43%
